PubChem BioAssay (NCI)
This is part of a sample that, as a whole, favours compounds with a hit. Of some 79,000 tested, about 15% had one in any assay. Activity calls are given as the source filed them. No stated cut-off is given here; in the data, active means growth inhibition above about 70%; inactive means the rest.

Assays:
[1] = NCI Yeast Anticancer Drug Screen. Data for the rad52 strain (AID 147);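 further: 0% = growth of vehicle-treated control cultures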; details: S. cerevisiae rad52 mutant growth inhibition, stronger effect = higher value
Summary of the method: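 Compounds are applied to a genetically defined yeast strain lacking normal DNA damage repair, and inhibition of growth is expressed relative to cultures given vehicle only.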

[2] = NCI Yeast Anticancer Drug Screen. Data for the wt1 strain (AID 149);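 further: 0% = growth of vehicle-treated wt1 cultures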; details: S. cerevisiae wt1 strain (SPY 50644) growth inhibition, stronger effect = higher value
Summary of the method: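 wt1 strain grown with compound or vehicle; inhibition taken from the growth difference.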

[3] = NCI Yeast Anticancer Drug Screen. Data for the rad50EPP+ strain (AID 151);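 further: 0% = growth of vehicle-treated control cultures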; details: S. cerevisiae rad50 mutant strain, stronger effect = higher value
Summary of the method: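 Compounds were applied to the rad50EPP+ yeast strain, which bears a defined DNA repair alteration, and growth inhibition was determined relative to vehicle-treated cultures.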

[4] = NCI Yeast Anticancer Drug Screen. Data for the mgt1 strain (AID 153); details: S. cerevisiae mgt1 mutant growth inhibition, stronger effect = higher value
Summary of the method: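 Strain: mgt1 yeast, one of a set carrying defined DNA damage repair or cell cycle control alterations. Compound-treated growth compared with vehicle.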

[5] = NCI Yeast Anticancer Drug Screen. Data for the rad50 strain (AID 155);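 further: 0% = growth of vehicle-only cultures of the same strain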; details: S. cerevisiae rad50 strain growth inhibition, stronger effect = higher value
Summary of the method: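 DNA repair mutant yeast, compound exposure, growth read-out; inhibition is taken relative to vehicle.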

[6] = NCI Yeast Anticancer Drug Screen. Data for the mec2-1 strain (AID 157); details: S. cerevisiae mec2-1 strain, stronger effect = higher value
Summary of the method: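 Strain: mec2-1 (DNA repair/cell cycle alteration). Compound exposure, then growth measured; inhibition expressed relative to vehicle.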

[7] = NCI Yeast Anticancer Drug Screen. Data for the rad14 strain (AID 159);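 further: 0% = growth of vehicle-treated control cultures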; details: S. cerevisiae rad14 strain growth inhibition, stronger effect = higher value
Summary of the method: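 DNA repair-defective yeast, compound-exposed; % growth inhibition derived by comparison with vehicle-treated controls.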

[8] = NCI Yeast Anticancer Drug Screen. Data for the sgs1 mgt1 strain (AID 161);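 further: 0% = growth of cultures given vehicle only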; details: S. cerevisiae sgs1 mgt1 strain, stronger effect = higher value
Summary of the method: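 Read-out: growth inhibition vs vehicle controls. Cells: mutant yeast strain deficient in DNA damage repair.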

[9] = NCI Yeast Anticancer Drug Screen. Data for the CLN2oe strain (AID 163);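 further: 0% = growth of vehicle-only control cultures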; details: S. cerevisiae CLN2oe strain, stronger effect = higher value
Summary of the method: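 Growth of a genetically modified yeast strain is measured after compound exposure and compared with cultures given vehicle alone.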

[10] = NCI Yeast Anticancer Drug Screen. Data for the cln2 rad14 strain (AID 165);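 further: 0% = growth equal to vehicle treated cultures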; details: S. cerevisiae cln2 rad14 strain, stronger effect = higher value
Summary of the method: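 Compounds are applied to the cln2 rad14 yeast strain, and growth is then compared with that of vehicle-treated cultures to give inhibition.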

[11] = NCI Yeast Anticancer Drug Screen. Data for the bub3 strain (AID 167); details: S. cerevisiae bub3 mutant strain, stronger effect = higher value
Summary of the method: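 In this screen, a yeast mutant lacking normal mitotic checkpoint function is challenged with compound. Relative growth versus vehicle gives the inhibition value.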

[12] = NCI Yeast Anticancer Drug Screen. Data for the wt2 strain (AID 169);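 further: 0% = growth of vehicle-treated yeast cultures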; details: S. cerevisiae wt2 strain growth inhibition, stronger effect = higher value
Summary of the method: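 This strain belongs to a panel of yeast strains with defined genetic alterations in DNA damage repair or cell cycle control. Compounds are applied, and growth inhibition is measured against vehicle-treated cultures.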

[13] = NCI Yeast Anticancer Drug Screen. Data for the mlh1 strain (AID 171);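 further: 0% = growth of vehicle-treated control cultures of the same strain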; details: S. cerevisiae mlh1 strain growth inhibition, stronger effect = higher value
Summary of the method: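 Growth of the mutant yeast strain after compound exposure, expressed as inhibition relative to vehicle-only controls.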

[14] = NCI Yeast Anticancer Drug Screen. Data for the sgs1 strain (AID 173);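 further: 0% = growth of vehicle-only control cultures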; details: S. cerevisiae sgs1 mutant, stronger effect = higher value
Summary of the method: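 Growth of a yeast strain bearing a defined genetic alteration is measured after compound treatment. Inhibition is expressed relative to vehicle-only controls.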

[15] = NCI Yeast Anticancer Drug Screen. Data for the mlh1 rad18 strain (AID 175); details: S. cerevisiae mlh1 rad18 strain growth inhibition, stronger effect = higher value
Summary of the method: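 Read-out is yeast growth inhibition, calculated against vehicle-only controls. The compound was applied to a strain engineered with DNA damage repair alterations.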

[16] = at 5.0 µM (retest, dose inferred, filed as 0.5)
[17] = at 50.0 µM (retest, dose inferred, filed as 5.0)

Measured: growth inhibition

CC1OC(O[C@H]2/C=C/C=C/C=C/C=C/C=C/C=C/C=C/[C@H](C)[C@@H](O)[C@@H](C)[C@H](C)OC(=O)C[C@H](O)C[C@H](O)CC[C@@H](O)[C@H](O)C[C@H](O)C[C@]3(O)C[C@H](O)[C@@H](C(=O)O)[C@H](C2)O3)C(O)C(N)C1O (stereo partly drawn)
active: [1]; at 11.0 µM 98% | [1]; at 33.0 µM 98% | [1]; at 100.0 µM 98% | [2]; at 11.0 µM 98% | [2]; at 33.0 µM 98% | [2]; at 100.0 µM 98% | [3]; at 3.7 µM 97% | [3]; at 11.0 µM 99% | [3]; at 33.0 µM 99% | [3]; at 100.0 µM 98% | [4]; at 11.0 µM 98% | [4]; at 33.0 µM 99% | [4]; at 100.0 µM 98% | [5]; at 11.0 µM 98% | [5]; at 33.0 µM 98% | [5]; [17] 99% | [5]; at 50.0 µM 99.1% | [5]; at 100.0 µM 97% | [6]; at 11.0 µM 98% | [6]; at 33.0 µM 98% | [6]; [17] 99% | [6]; at 50.0 µM 99.4% | [6]; at 100.0 µM 98% | [7]; at 11.0 µM 95% | [7]; at 33.0 µM 97% | [7]; at 100.0 µM 98% | [8]; [17] 99% | [8]; at 50.0 µM 99.2% | [9]; at 11.0 µM 98% | [9]; at 33.0 µM 98% | [9]; at 100.0 µM 98% | [10]; [17] 99% | [10]; at 50.0 µM 99.1% | [11]; at 11.0 µM 98% | [11]; at 33.0 µM 98% | [11]; [17] 99% | [11]; at 50.0 µM 98.8% | [11]; at 100.0 µM 98% | [12]; at 11.0 µM 96% | [12]; at 33.0 µM 98% | [12]; at 100.0 µM 98% | [13]; at 3.7 µM 78% | [13]; at 11.0 µM 98% | [13]; at 33.0 µM 98% | [13]; at 100.0 µM 98% | [14]; at 11.0 µM 99% | [14]; at 33.0 µM 99% | [14]; at 100.0 µM 99% | [15]; [17] 99% | [15]; at 50.0 µM 98.7%
inactive: [1]; at 1.2 µM 2% | [1]; at 3.7 µM 45% | [2]; at 1.2 µM 2% | [2]; at 3.7 µM 13% | [3]; at 1.2 µM 25% | [4]; at 1.2 µM 17% | [4]; at 3.7 µM 57% | [5]; at 1.2 µM 19% | [5]; at 3.7 µM 61% | [5]; [16] 18% | [6]; at 1.2 µM -2% | [6]; at 3.7 µM 28% | [6]; [16] 32% | [7]; at 1.2 µM 2% | [7]; at 3.7 µM 23% | [8]; [16] 25% | [9]; at 1.2 µM 2% | [9]; at 3.7 µM 23% | [10]; [16] 50% | [11]; at 1.2 µM -19% | [11]; at 3.7 µM 19% | [11]; [16] 14% | [12]; at 1.2 µM -65% | [12]; at 3.7 µM -3% | [13]; at 1.2 µM 7% | [14]; at 1.2 µM 10% | [14]; at 3.7 µM 50% | [15]; [16] 47%
